The values below come from PubChem BioAssay.

By inhibition is commonly meant the relative decrease from the control value, in per cent.

A number with no mark means an inactive call. The rule behind the calls is not given here.

For this experiment, the target named is Pantothenate synthetase (Mycobacterium tuberculosis (strain ATCC 25618 / H37Rv)) (UniProt P9WIL5). Nature of the experiment: Recombinant Mtb pantothenate synthetase (PanC) inhibitors, coupled enzyme, confirmatory (AID 375).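 Note: 0% = full reaction with vehicle and 100% = no enzyme background.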 As to conditions: coupled enzyme assay; at 10 µM, hits give high values.
Pantothenate synthetase (Mycobacterium tuberculosis (strain ATCC 25618 / H37Rv)), sequence (P9WIL5 whole entry, looked up): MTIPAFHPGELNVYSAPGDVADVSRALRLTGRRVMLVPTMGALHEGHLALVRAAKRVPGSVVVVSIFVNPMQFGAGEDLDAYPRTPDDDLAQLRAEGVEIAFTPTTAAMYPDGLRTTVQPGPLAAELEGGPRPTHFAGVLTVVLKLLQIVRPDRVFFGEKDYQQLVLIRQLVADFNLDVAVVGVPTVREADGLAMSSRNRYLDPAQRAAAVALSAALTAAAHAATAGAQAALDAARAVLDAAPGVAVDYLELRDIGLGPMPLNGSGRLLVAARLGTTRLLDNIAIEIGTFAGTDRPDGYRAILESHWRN
As for `CC(=O)C1=C(C)OC(N)=C(C#N)C1c1ccncc1` (stereo not given), the inhibition is 0%.

On to `CC(C)C(c1nnnn1CC1CCCO1)N1CCN(Cc2ccc3c(c2)OCO3)CC1` (stereo not given), for which the inhibition is 0%.

With `COc1cc(Cl)c(C)cc1NC(=O)COC(=O)c1cnc(C)cn1`, the inhibition was 0%.

`CC(C)(C)OC(=O)N1CCCC1C(=O)N1CCc2ccccc21` (stereo not given): the inhibition was 0%. Next, `CCCC(=O)Nc1ccc(C(=O)O)cc1NC(=O)CCC`: 0%. Regarding `CSc1cccc(NS(=O)(=O)c2ccccc2)c1`, the inhibition was 0%. To `Nc1nc2ccccc2n1C(=O)CCc1ccccc1` belongs 0%; to `COc1ccc(-n2ncc3c(NCc4ccccn4)ncnc32)cc1`, 11%; to `CC(CC(=O)NCc1ccccc1)C1CCCO1` (stereo not given), 0%. In the case of `CC(=O)Nc1ccc(NC2=CC(=O)CC(C)(C)C2)cc1`, the inhibition was 4%. To `CC(=O)Nc1ccc(N=Cc2ccc[nH]2)cc1` belongs 0%. Next, `COc1cc(C(=O)N2c3ccccc3CC2C)cc(OC)c1OC` (stereo not given): 0%; `CC(C)OC(=O)CSc1nnc(-c2cccnc2)n1Cc1ccccc1`: 3%; `O=C(c1ccccc1Cl)N1CCc2ccccc2C1`: 0%. Regarding `CCOC(=O)N1CCN(Cc2nc3c(c(=O)[nH]c(=O)n3C)n2Cc2cc(C)ccc2C)CC1`, the inhibition is 0%. Next, `Cc1ccc(-c2nn(-c3ccccc3)cc2CN(Cc2ccccc2)C(=O)CCC(=O)O)o1`: 8%. To `Cc1ccc(NC(=O)c2ccc(NS(=O)(=O)c3c(C)noc3C)cc2)cc1C` belongs 0%; to `Cc1ccc(Cl)cc1N1CCN(C(=O)CN2C(=O)c3cccc4cccc2c34)CC1`, 6%; to `CCn1c(=O)n(CC(=O)Nc2cc(OC)ccc2OC)c(=O)c2ccccc21`, 10%. Turning to `O=C(NCCN1C(=O)C2C3C=CC(C3)C2C1=O)N1CCCCC1` (stereo not given), the inhibition was 0%. Next, `CCN(CC)S(=O)(=O)N1CCC(C(=O)NCC2COc3ccccc3O2)CC1` (stereo not given): 1%; `c1ccc2c(c1)C(=Nn1cnnc1)c1ccccc1-2`: 0%; `Cc1ccc(S(=O)(=O)NCCC(=O)OCn2nnc3ccccc3c2=O)cc1`: 1%. To `COc1ccc(CCNC(=O)CN(c2ccccc2OC)S(C)(=O)=O)cc1` belongs 0%. Next, `CCN1CCN(C(=O)C2CC(c3ccc(F)cc3)=NO2)CC1` (stereo not given): 0%.

Regarding `Cc1nc(NCCNC(=O)c2ccco2)c2c(C)c(C)sc2n1`, the inhibition was 2%.

For `CCc1ccc(NC(=O)CS(=O)CC(=O)NCC2OCCc3ccccc32)cc1` (stereo not given), the inhibition is 0%.

`CSc1nc2ccccc2c(=O)n1N`: the inhibition is 0%. To `O=C(c1c(Cl)nc2sccn12)N(C(=O)c1c(Cl)nc2sccn12)c1ccc(Cl)cn1` belongs 0%; to `CN(C)C(=O)Oc1ccc[n+](C)c1`, 4%; to `C/C=C/CSc1nc2c(c(=O)[nH]c(=O)n2C)n1Cc1ccc(C)cc1`, 4%. Regarding `COc1ccc(CCn2c(=N)c(C(=O)NCc3ccco3)cc3c(=O)n4ccccc4nc32)cc1`, the inhibition is 0%. To `CCCCNC(=O)OC(C)CNC(=O)Oc1cccc(C)c1` (stereo not given) belongs 0%; to `CCOC(=O)C1CCN(C(=O)c2c(-c3c(Cl)cccc3Cl)noc2C)CC1`, 0%.

Turning to `CCCN1CCN(C(=O)c2cn(CC(C)C)c(=O)c3cc(OC)c(OC)cc23)CC1`, the inhibition is 5%. To `CCNC(=O)N1c2ccc(OCC)cc2C(C)=CC1(C)C` belongs 0%. To `CC(c1ccco1)N(C(=O)c1ccc(S(=O)(=O)N2CCCCC2)cc1)c1ccccn1` (stereo not given) belongs 2%. Next, `C=CCn1c(-c2ccccc2)c[nH]c1=S`: 0%. With `O=c1c(F)cn(C2CCCO2)c(=O)n1Cc1c(F)cccc1Cl` (stereo not given), the inhibition is 0%. To `c1ccc2c(c1)c1c3n2CCNC3CCC1` (stereo not given) belongs 0%.
